aSyn 5UTR act – Activators via SNCA 5'UTR binding, MLPCN. activity score, % (tested at 7.5 µM), hits read low. 300,000 compounds, 7.1% hits. alpha-synuclein 5'UTR reporter, activators screen; in the data active means activity score below about -60%
Numbers stand for hits. The full list was thinned out, with hits kept by preference.

For C/C(=N\NC(=O)c1ccoc1C)c1cccnc1 the results were aSyn 5UTR act -117.
Screening Cc1nn(Cc2ccccc2)c(Cl)c1C(=O)NCCc1ccccc1 returned aSyn 5UTR act -135.
`Cc1cc(C)nc(Nc2nc3ccccc3o2)n1` gave aSyn 5UTR act -70.0.
COc1cc(C(=O)Nc2ccc(N(C)C)cc2)cc(OC)c1OC was read as aSyn 5UTR act -99.
For O=C(Nc1nc2c(F)cc(F)cc2s1)c1ccccn1 the results were aSyn 5UTR act inactive.
Clc1ccc(-c2cn3c(n2)SCC3)cc1 was read as aSyn 5UTR act -186.
Oc1ccc(N=Nc2ccc3ccccc3c2)cc1 was read as aSyn 5UTR act -73.2.
COC(=O)c1ccc2nc(NC(=O)COC(=O)CSc3nc(C)cc(C)n3)sc2c1 was read as aSyn 5UTR act -88.
`O=S(=O)(c1ccc(F)cc1)c1snnc1-c1ccccc1` gave aSyn 5UTR act -76.
Screening Cc1ccc(NC(=O)C2=C(O)CCn3c2nc2ccccc23)cc1 returned aSyn 5UTR act -131.1.
Screening O=C1CCCC/C1=C/Nc1ccc(C(=O)O)cc1 returned aSyn 5UTR act -72.3.
Screening CCNC(=O)COc1ccc(-c2ccccc2)cc1 returned aSyn 5UTR act -116.
Screening COc1ccc(/C=N/Nc2ccccn2)cc1O returned aSyn 5UTR act -144.9.
`N#Cc1ccccc1OCC(=O)NC(=O)NCc1ccco1` gave aSyn 5UTR act -83.3.
`O=C(Nc1cccc2cccnc12)c1ccc(Br)o1` gave aSyn 5UTR act -97.5.
`Cc1cccn2cc(COc3cccc([N+](=O)[O-])c3)nc12` gave aSyn 5UTR act -65.
Screening COc1cccc(NC(=O)c2ccc3nsnc3c2)c1 returned aSyn 5UTR act -151.
For O=[N+]([O-])c1cccc(-c2noc(-c3cccs3)n2)c1 the results were aSyn 5UTR act -147.1.
`COc1ccc(C)cc1NC(=O)CSc1nnc(-c2ccc(C)cc2)o1` gave aSyn 5UTR act -108.8.
For OCc1c(OCc2cccc(F)c2)ccc2ccccc12 the results were aSyn 5UTR act -110.8.
For O=C(Nc1ccc(S(=O)(=O)NC2=NCCCCC2)cc1)c1ccc([N+](=O)[O-])s1 the results were aSyn 5UTR act -65.5.
`Cc1oc(-c2ccc(Cl)cc2)nc1CS(=O)CC(=O)NCCCN1CCCC(C)C1` (stereo unspecified) gave aSyn 5UTR act -90.9.
Screening COCCNC(=O)/C(C#N)=C/c1cc(C)n(-c2ccc(C)cc2)c1C returned aSyn 5UTR act -133.
`COc1ccc(Nc2cccc3ccccc23)cc1` gave aSyn 5UTR act -72.4.
`C/C(=N\n1nnnc1Nc1ccccc1)c1ccc(N)cc1` gave aSyn 5UTR act -124.1.
`O=C(CCC(=O)c1ccc[nH]1)c1ccc(Cl)cc1` gave aSyn 5UTR act -116.
Screening S=C1NC(c2ccccc2)=NCN1c1ccc(Cl)cc1 returned aSyn 5UTR act -84.
`Cc1cccnc1NC(=O)Nc1ccc(Cl)cc1` gave aSyn 5UTR act -84.
Screening OCc1ccccc1OCCOc1ccc(Cl)c2cccnc12 returned aSyn 5UTR act -95.
CC(C)(C)NC(=O)CSc1ncnc2c1cnn2-c1ccccc1 was read as aSyn 5UTR act -73.
For Cc1ccc(N2C(=O)Nc3cc(Cl)c(Cl)cc3N2O)cc1Cl the results were aSyn 5UTR act -99.
For CCC(C)N1CC(O)=C(c2nc3ccccc3[nH]2)C1=N (stereo unspecified) the results were aSyn 5UTR act -80.
For O=C(Nc1ccc2c(c1)OCCO2)c1ccc(Cl)c(Cl)c1 the results were aSyn 5UTR act -131.
Clc1ccccc1CN1CCN(/N=C/C=C\c2ccco2)CC1 was read as aSyn 5UTR act -78.
CC1C(O)=C(c2nc3ccccc3[nH]2)C(=N)N1c1ccccc1 (stereo unspecified) was read as aSyn 5UTR act -131.
Screening C/C(CC(=O)Nc1cc(C)cc(C)c1)=N\NC(=O)c1ccccn1 returned aSyn 5UTR act -165.
`CCN(CC)c1ccc2c(cc1=O)[C@@H](NC)CCc1cc(OC)c(OC)c(OC)c1-2` gave aSyn 5UTR act inactive.
CCN1C(=O)/C(=C/N2CCc3ccccc3C2)SC1=S was read as aSyn 5UTR act -107.8.
Screening Cc1cc(C(=O)Nc2ccc(OCc3ccccc3)cc2)c(C)o1 returned aSyn 5UTR act -134.
O=C(NC1=NCCS1)c1ccc(Cl)c(Cl)c1 was read as aSyn 5UTR act -101.4.
COCc1nc(-c2ccc(-c3ccc(C)cc3)nc2OC)no1 was read as aSyn 5UTR act -190.1.
`O=[N+]([O-])c1ccccc1Nc1nc(-c2cccnc2)cs1` gave aSyn 5UTR act -91.
Cc1ccc(-c2cn3cccc(C)c3n2)cc1 was read as aSyn 5UTR act -75.
Screening Fc1ccc(-c2cnc(-c3cccs3)o2)cc1 returned aSyn 5UTR act -148.1.

Screening data from PubChem BioAssay.
